From PubChem BioAssay AID463173 (ICCB-Longwood Screening Facility, Harvard Medical School, 2010) come the findings set out here.

Among all 52,000 compounds or so, about 4,300 (8.3%) were called active. This excerpt belongs to a sample that is enriched for actives. Unmarked numbers belong to inactive results. Cut-off read from the data, not from the text of the source: active = survival mostly below about 52% (no sharp cut-off); inactive = mostly above about 56%.

For the test, the system named is DeltatarO mutant. The experiment in a line: S. aureus survival, RN4220 and DeltatarO strains – OD600, teichoic acid synthesis inhibitors, primary screen (AID 463173). The conditions noted are these: S. aureus RN4220 wild type/DeltatarO growth, OD600, 18 h, active compounds read low, screened at 18.75 µg/mL (by protocol).
Take `COc1ccc(C)cc1S(=O)(=O)Nc1cccc(-c2ccc(N3CCCC3)nn2)c1`: the survival was 78%.

As for `O=C1CCSc2ccc(S(=O)(=O)Nc3ccc(Cl)c(C(F)(F)F)c3)cc2N1`, the survival is 72%.

For the compound `Cc1n[nH]c(C)c1S(=O)(=O)N(CC(=O)NC(C)c1ccccc1)c1ccc(C(C)C)cc1` (stereo not drawn), the survival is 54% (active).

In the case of `O=C(NCc1ccccc1Br)C1CCCN(C(=O)N2CCOc3ccccc32)C1` (stereo not drawn), the survival was 73%.

For `Cc1ccc(NC(=O)/C(C#N)=C/c2ccc(-c3ccc(Cl)c(C(=O)O)c3)o2)cc1C`, the survival was 70%.

As for `COc1ccc(CNC(=O)c2c3c(nc4ccccc24)C(=O)N(C2CCCCC2)C3)c(OC)c1`, the survival was 32% (active).

`Cc1cc2oc(=O)c(CC(=O)O)c(C)c2c2occ(-c3ccc(F)cc3)c12`: the survival was 49%.

As to `COc1ccc(Cl)cc1Nc1sc(C(=O)c2ccccc2)c(N)c1C(=O)Nc1ccccc1`, the survival is 103%.

For the compound `CC(=O)N1CCCc2cc(S(=O)(=O)N3CCC(N(C)C(C)C)CC3)ccc21`, the survival was 94%.

On to `C[n+]1ccn(CC(=O)c2ccccc2)c1`, for which the survival was 78%.

With `COc1ccc(-c2noc(C3CC(=O)N(c4ccccc4)C3)n2)c(OC)c1` (stereo not drawn), the survival was 101%.

On to `Cc1ccc(S(=O)(=O)N(CC(=O)NCCSc2ccc(Cl)cc2)c2cccc(Cl)c2)cc1`, for which the survival was 112%.

Regarding `C=Cc1ccc(CSc2nnc(C)n3c2cc2occc23)cc1`, the survival was 42% (active).

Regarding `COc1ccc(NC(=O)c2ccc3c(=O)n4nc(Nc5cc(C)ccc5C)sc4nc3c2)cc1`, the survival is 116%.

For the compound `O=C(NCc1ccccc1)C1CCN(S(=O)(=O)Cc2ccccc2)CC1`, the survival is 98%.

Regarding `C/C=C(\C)C(=O)OC1c2c(ccc3ccc(=O)oc23)OC(C)(C)C1OC(C)=O` (stereo not drawn), the survival is 60%.

With `COc1ccc(CCN2C(=O)CN(C3CCCCCC3)C(=O)C2c2ccc(Cl)cc2)cc1OC` (stereo not drawn), the survival was 81%.

With `Cc1ccccc1CNC(=O)CN1C(=O)C2CCCCN2c2ccc(C(=O)N3CCCC3)cc21` (stereo not drawn), the survival is 76%.

Take `CCc1ccc2ncc3c(-c4ccc(C)cc4)nn(CC(=O)Nc4ccc(C)cc4)c3c2c1`: the survival was 55%.

In the case of `Cc1c(Cl)ccc2sc(NC(=O)c3ccc(S(=O)(=O)N4CCCc5ccccc54)cc3)nc12`, the survival was 55%.

Consider `O=C(Nc1ccc(Cl)cc1)C1CCC(CNS(=O)(=O)c2ccc(Br)s2)CC1` (stereo not drawn), for which the survival is 86%.

Regarding `COc1ccc(CNC(=O)c2ccc3c(c2)nc2n3CCCCC2)cc1`, the survival is 89%.

With `Cc1ccc(NC(=O)CSc2ncc3c(n2)-c2ccc(Cl)cc2N(C)S3(=O)=O)cc1F`, the survival is 69%.

On to `CCOc1cccc(C2c3c(oc4cc(C)c(C)cc4c3=O)C(=O)N2c2nc(C)c(C)s2)c1` (stereo not drawn), for which the survival was 74% (active).

As to `CCC(=O)Nc1nnc(S(=O)(=O)N(C)Cc2ccccc2)s1`, the survival is 87%.

With `CCOC(=O)C1=C(CN2CCCCC2)NC(=O)NC1c1ccc(OC)cc1` (stereo not drawn), the survival was 84%.

On to `COc1cccc(NC(=O)CSc2nc3ccc(NC(=O)c4cccs4)cc3s2)c1`, for which the survival is 65%.

As to `Cc1ccc2nc(NC(=O)CSc3nccn3-c3ccc(Cl)cc3)sc2c1`, the survival is 71%.

`Cc1cc(C)cc(NC(=O)Cn2c(=O)n(Cc3ccco3)c(=O)c3oc4ccccc4c32)c1`: the survival is 106%.

In the case of `O=S(=O)(Nc1ccc(-c2ccc(N3CCCC3)nn2)cc1)c1ccc(Cl)cc1`, the survival is 102%.

With `O=C(CN1c2ccccc2S(=O)(=O)c2ccccc21)Nc1ccccc1Cl`, the survival was 57%.

Turning to `COc1cc(Nc2ncc3c(n2)CCN(Cc2cc(F)cc(F)c2)C3)cc(OC)c1`, the survival is 67%.

In the case of `O=C(CSc1ccc(-c2cccs2)nn1)Nc1ccccc1`, the survival was 76%.

In the case of `COc1ccccc1NC(=O)Cn1nnc(C(=O)Nc2ccccc2Br)c1N`, the survival is 89%.

Take `CCCCOc1cccc(C2c3c(-c4cc(C)ccc4O)n[nH]c3C(=O)N2CCOC)c1` (stereo not drawn): the survival was 10% (active).

Consider `COc1ccc(NC(=O)CSc2nc(-c3ccco3)cc(C(F)(F)F)n2)cc1OC`, for which the survival is 63%.

On to `CSc1ccc(C2c3[nH]c4ccccc4c3CCN2C(=O)CCc2ccccc2)cc1` (stereo not drawn), for which the survival was 87%.

Turning to `CC(C)S(=O)(=O)c1oc(-c2cccs2)nc1S(=O)(=O)c1ccc(F)cc1`, the survival was 9% (active).

On to `CC(C)C(NS(=O)(=O)c1ccccc1)C(C)C`, for which the survival is 97%.

In the case of `Cc1cc(C)n(-c2nc3ccccc3nc2Nc2ccc(Cl)c(Cl)c2)n1`, the survival is 0% (active).

Turning to `Cc1sc2nc(CN3CCN(C(=O)c4ccco4)CC3)n(C(=O)c3ccco3)c(=O)c2c1C`, the survival was 86%.

In the case of `COc1ccc(N2C(=O)CC(N3CCCCC3C)C2=O)cc1` (stereo not drawn), the survival is 106%.

In the case of `CCOC(=O)c1c(-c2ccccc2)oc2ccc(OCc3ccccc3Br)cc12`, the survival was 38% (active).

As for `O=C(Oc1ccccc1)c1ccc(F)cc1`, the survival was 74%.

For `Cc1nn(Cc2ccc(Cl)cc2)c(C)c1NC(=O)c1noc2c1CCc1ccccc1-2`, the survival was 31% (active).

As for `O=C(c1ccccc1Cl)N(Cc1ccco1)c1ccccn1`, the survival was 55%.

Consider `COC(=O)c1ccccc1NC(=O)c1cc2nc(-c3ccc(OC)cc3)cc(C(F)(F)F)n2n1`, for which the survival was 36% (active).

Turning to `COc1ccc2oc(-c3ccc(C)c(NC(=O)c4sc5ccccc5c4Cl)c3)nc2c1`, the survival is 48% (active).

On to `CCOC(=O)CNc1nnc(SCC(=O)OCC)[nH]c1=O`, for which the survival is 71%.

Regarding `COC(=O)c1c(NC(=O)CS(=O)(=O)c2ccc(C)cc2)sc2c1CCCC2`, the survival is -4% (active).

On to `Cc1ccc(C(=O)N2c3ccc(C)cc3C(C)(c3ccccc3)CC2(C)C)cc1` (stereo not drawn), for which the survival is 4% (active).

Regarding `Cc1csc2nc(-c3ccc(NS(=O)(=O)c4cc(F)ccc4F)cc3)cn12`, the survival was 87%.

In the case of `COc1ccc(S(=O)(=O)Nc2ccc3oc4c(c3c2)CCCC4)cc1`, the survival was 27% (active).

Take `O=C(Nc1nnc(N2CCCCCC2)s1)Nc1cc(F)ccc1F`: the survival is 103%.

Consider `CCOC(=O)c1ccc(NC(=O)Cn2cc(C(=O)C3CC3)c3ccccc32)cc1`, for which the survival is 68%.

On to `COc1ccc(-n2nc3ccc(NC(=O)c4ccc(-c5cc(Cl)ccc5Cl)o4)cc3n2)cc1`, for which the survival was 40% (active).

In the case of `COC(=O)c1ccc(NC(=O)C(=O)NCC(c2cccnc2)N2CCc3ccccc32)cc1` (stereo not drawn), the survival was 34% (active).

For `CCOC(=O)c1cnc2c(ccc3ccccc32)c1Nc1ccc(OCC)cc1`, the survival is 5% (active).

For `CCCCOc1cccc(C(=O)N(Cc2ccc(Cl)cc2)C2CCS(=O)(=O)C2)c1` (stereo not drawn), the survival is 54%.

On to `CCC(C(=O)Nc1cc(-c2nc3cccnc3s2)ccc1C)c1ccccc1` (stereo not drawn), for which the survival is 37% (active).

On to `CC[n+]1c(C)sc2sc3ccccc3c21`, for which the survival was 68%.

Consider `CCOC(=O)c1ccc(NC(=O)c2oc3c(c2C)-c2nn(Cc4ccccc4Cl)cc2CC3)cc1`, for which the survival is 68%.

Turning to `Cc1ccc(NC(=O)CCS(=O)(=O)c2cc(Br)cc3c2N(C(=O)C2CC2)CC3)cc1`, the survival was 90%.

As to `Cc1ccccc1OCCn1c(-c2ccc(Cl)cc2)nc2ccccc2c1=O`, the survival is 57%.

For the compound `Cc1ccc(S(=O)(=O)C(CNC(=O)c2ccc(C(F)(F)F)cc2)c2ccco2)cc1` (stereo not drawn), the survival is 130%.

As for `CC(C)(C)c1ccc(CN(Cc2ccco2)c2cnc(S(C)(=O)=O)nc2C(=O)Nc2ccc(F)cc2)cc1`, the survival is 102%.

Turning to `Cc1ccc(Cl)cc1N1CCN(C(=O)c2ccc3nc(N4CCC(C)CC4)sc3c2)CC1`, the survival was 29% (active).

As for `CC1CCN(C(=O)C(C)Sc2nnc3c(n2)[nH]c2ccccc23)CC1` (stereo not drawn), the survival was 102%.

For the compound `COc1ccc2nc(NC(=O)c3nc(S(=O)(=O)Cc4cccc(C)c4)ncc3Cl)sc2c1`, the survival is 49%.

Turning to `c1ccc(CNCC2COc3ccccc3O2)cc1` (stereo not drawn), the survival was 114%.

For `Clc1ccc(CCNC(c2nnc(-c3ccccc3)o2)c2ccccc2Cl)cc1` (stereo not drawn), the survival is -3% (active).

Turning to `CC(NC(=O)c1ccc2c(c1)N(Cc1cccc(F)c1)C(=O)c1ccccc1S2)c1ccccc1` (stereo not drawn), the survival was 89%.

Consider `CCOc1ccc(CCNC(c2nnc(-c3ccccc3)o2)c2ccccc2Cl)cc1OCC` (stereo not drawn), for which the survival was 1% (active).

With `COc1ccccc1NC(=O)Cn1c(=O)n(-c2ccccc2Cl)c(=O)c2sc3ccccc3c21`, the survival is 77%.

For `Fc1ccc2[nH]c(-c3cccs3)cc2c1`, the survival was 54%.

Regarding `CCN(Cc1ccccc1)C(=O)C1CCN(S(=O)(=O)c2ccc3c(c2)CCCN3C(C)=O)CC1`, the survival was 80%.

As to `CC(C)NC(=O)c1cnn2c(C(F)F)cc(-c3ccccc3)nc12`, the survival was 92%.

Regarding `COc1ccccc1NC(=O)c1ccc(-c2nc(COc3ccc(C)cc3)c(C)o2)cc1`, the survival is 83%.

Turning to `Cc1ccc(OC(=O)c2cc(-c3ccccc3)nc3ccc(C)cc23)cc1`, the survival is 49% (active).

Take `CCOC(=O)c1c(C)oc2nc(C)nc(Nc3cccc(OC)c3)c12`: the survival is 78%.

For `Cc1cccc(C)c1Nc1c(-c2ccsc2)nc2ccc(Cl)cn12`, the survival was 80%.

Consider `COc1ccccc1-c1cc(C(=O)Nc2cc(Cl)ccc2O)no1`, for which the survival is 52%.

`COc1ccc(-n2nnc(-c3nsc(NC(=O)c4cccc(C)c4)n3)c2C)cc1OC`: the survival was 88%.

In the case of `Cc1nnc(SCc2ccccc2)c2cc3sccc3n12`, the survival is 53%.

Take `Cc1ccc(NC(=O)C2CCC(CNS(=O)(=O)c3cccc4nsnc34)CC2)c(Cl)c1` (stereo not drawn): the survival was 47% (active).

As to `COc1ccc(-n2c3c(cc(-c4nc(-c5ccc(Cl)cc5)cs4)c2=O)C(=O)CC(C)(C)C3)cc1Cl`, the survival was 79%.

Take `Nc1nnc2c(n1)[nH]c1ccccc12`: the survival was 81%.

For the compound `CCn1c(SCc2cccc(Br)c2)nnc1-c1nonc1NC(C)=O`, the survival is 108%.

Consider `CCN(c1ccc(C)cc1)S(=O)(=O)c1nnc(NC(=O)c2cccs2)s1`, for which the survival was 14% (active).

On to `CCn1c(=O)cc(OCC(=O)Nc2ccc(C)c(F)c2)c2ccccc21`, for which the survival is 60%.

Turning to `COCCNC(=O)N1c2ccccc2Sc2ccccc21`, the survival was 83%.

Consider `CC(C)(C)OC(=O)N1CCC(c2c(C(=O)NCCN3CCc4ccccc4C3)cnn2-c2ccc(F)cc2)CC1`, for which the survival is 68%.

For the compound `NNc1nc(N2CCOCC2)nc(N2CCOCC2)n1`, the survival was 76%.

With `COc1cccc(C(=O)NCCc2csc(-c3cccc(F)c3)n2)c1OC`, the survival was 75%.

`Cc1ccc(S(=O)(=O)Nc2cccc(-c3cn4cccc(C)c4n3)c2)c(C)c1`: the survival was 75%.

On to `Cc1cccc(-c2noc(CN(C(C)C)S(=O)(=O)c3ccc(Br)cc3)n2)c1`, for which the survival is 45% (active).

`COc1cc(-c2nc(SCC(=O)Nc3ccc(C)cc3)c(-c3ccc(F)cc3)[nH]2)cc(OC)c1OC`: the survival was 91%.

For `Cc1cc(OC(C)C(=O)N(Cc2ccc(N(C)C)cc2)Cc2ccco2)ccc1Cl` (stereo not drawn), the survival was 67%.
